Results: PubChem BioAssay AID720597 (Broad Institute, 2013)
Potency and affinity values are given separately. The source made the active and inactive calls.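 The calls were made as follows: active = fitted half-maximal dose no more than twice the top valid tested dose, for compounds that lower signal; inconclusive = fit invalid, or curve flat with activity between -70 and -30; inactive = potency past limit, curve flat within ±30, or signal increasing.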

molecular target: NAD-dependent protein deacylase sirtuin-5, mitochondrial (Homo sapiens) (UniProt Q9NXA8); experiment: SIRT5 deacylase inhibitors, dose response, biochemical, fluorescence imaging, cherry-pick, set 6 (AID 720597); settings: Purified SirT5, succinyl-peptide-AMC/trypsin fluorescence; series mostly up to 15 µM;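 also: lower AMC signal can also come from blocking the trypsin step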
Sequence (Q9NXA8 whole entry, looked up): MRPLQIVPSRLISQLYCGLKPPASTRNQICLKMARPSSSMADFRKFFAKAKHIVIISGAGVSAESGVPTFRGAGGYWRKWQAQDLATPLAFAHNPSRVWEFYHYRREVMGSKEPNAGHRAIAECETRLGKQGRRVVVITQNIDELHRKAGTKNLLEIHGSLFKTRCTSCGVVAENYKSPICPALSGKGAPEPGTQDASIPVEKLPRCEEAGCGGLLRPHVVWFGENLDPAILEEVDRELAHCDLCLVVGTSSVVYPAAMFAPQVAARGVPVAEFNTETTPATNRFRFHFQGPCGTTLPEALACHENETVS

outcome, inactive:
COc1ccc(NC(=O)Nc2ccc3c(c2)C(=O)N([C@@H](C)CO)C[C@@H](C)[C@H](CN(C)C(=O)Nc2cccc4ccccc24)OCCCC[C@H](C)O3)cc1
COc1ccc(S(=O)(=O)N(C)C[C@H]2Oc3ncc(/C=C/c4ccccc4)cc3C(=O)N([C@H](C)CO)C[C@@H]2C)cc1
COc1ccc(S(=O)(=O)Nc2ccc3c(c2)C(=O)N([C@@H](C)CO)C[C@@H](C)[C@@H](CN(C)S(=O)(=O)c2cccs2)OCCCC[C@H](C)O3)cc1
C[C@H]1CN([C@@H](C)CO)S(=O)(=O)c2ccc(C#CC3CC3)cc2O[C@@H]1CN(C)C(=O)Cc1ccncc1
C[C@H](CO)N1C[C@H](C)[C@@H](CN(C)C(=O)Nc2cc(F)ccc2F)Oc2cc(/C=C/c3ccccc3)ccc2S1(=O)=O
C[C@@H]1CN([C@H](C)CO)C(=O)Cc2cc(NS(=O)(=O)c3ccccc3)ccc2O[C@H]1CN(C)Cc1ccc(Cl)c(Cl)c1
CNC[C@H]1Oc2ccc(NC(=O)Nc3ccc(F)cc3)cc2CC(=O)N([C@@H](C)CO)C[C@H]1C
C[C@H](CO)N1C[C@H](C)[C@H](CN(C)S(=O)(=O)c2cccc(F)c2)Oc2ncc(C#CC3CCCCC3)cc2C1=O
C[C@H](CO)N1C[C@H](C)[C@H](CN(C)C(=O)Nc2ccc(C(F)(F)F)cc2)OCCCC[C@H](C)Oc2ccc(NS(=O)(=O)c3ccc(Cl)cc3)cc2C1=O
CC(=O)N(C)C[C@@H]1Oc2ncc(C#Cc3cccc(F)c3)cc2C(=O)N([C@H](C)CO)C[C@H]1C
